Compound activity (PubChem BioAssay)
Rows were chosen to be rich in hits. Some 1.3% of all compounds tested hit in one or more screens of this group.
KCNH2 WT inh = qHTS for Inhibitors of KCHN2 3.1: Wildtype qHTS | activity change, % at 1.84 µM | actives 0.37% (n = 340,000) | U2OS, BacMam KCNH2, thallium flux FluxOr; hits give low values | AID 720551, 2013;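 active means maximum activity change below -70%; inconclusive means maximum activity change between -70% and -50%; inactive means maximum activity change above -50%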
Target sequence (Q12809 whole entry, looked up): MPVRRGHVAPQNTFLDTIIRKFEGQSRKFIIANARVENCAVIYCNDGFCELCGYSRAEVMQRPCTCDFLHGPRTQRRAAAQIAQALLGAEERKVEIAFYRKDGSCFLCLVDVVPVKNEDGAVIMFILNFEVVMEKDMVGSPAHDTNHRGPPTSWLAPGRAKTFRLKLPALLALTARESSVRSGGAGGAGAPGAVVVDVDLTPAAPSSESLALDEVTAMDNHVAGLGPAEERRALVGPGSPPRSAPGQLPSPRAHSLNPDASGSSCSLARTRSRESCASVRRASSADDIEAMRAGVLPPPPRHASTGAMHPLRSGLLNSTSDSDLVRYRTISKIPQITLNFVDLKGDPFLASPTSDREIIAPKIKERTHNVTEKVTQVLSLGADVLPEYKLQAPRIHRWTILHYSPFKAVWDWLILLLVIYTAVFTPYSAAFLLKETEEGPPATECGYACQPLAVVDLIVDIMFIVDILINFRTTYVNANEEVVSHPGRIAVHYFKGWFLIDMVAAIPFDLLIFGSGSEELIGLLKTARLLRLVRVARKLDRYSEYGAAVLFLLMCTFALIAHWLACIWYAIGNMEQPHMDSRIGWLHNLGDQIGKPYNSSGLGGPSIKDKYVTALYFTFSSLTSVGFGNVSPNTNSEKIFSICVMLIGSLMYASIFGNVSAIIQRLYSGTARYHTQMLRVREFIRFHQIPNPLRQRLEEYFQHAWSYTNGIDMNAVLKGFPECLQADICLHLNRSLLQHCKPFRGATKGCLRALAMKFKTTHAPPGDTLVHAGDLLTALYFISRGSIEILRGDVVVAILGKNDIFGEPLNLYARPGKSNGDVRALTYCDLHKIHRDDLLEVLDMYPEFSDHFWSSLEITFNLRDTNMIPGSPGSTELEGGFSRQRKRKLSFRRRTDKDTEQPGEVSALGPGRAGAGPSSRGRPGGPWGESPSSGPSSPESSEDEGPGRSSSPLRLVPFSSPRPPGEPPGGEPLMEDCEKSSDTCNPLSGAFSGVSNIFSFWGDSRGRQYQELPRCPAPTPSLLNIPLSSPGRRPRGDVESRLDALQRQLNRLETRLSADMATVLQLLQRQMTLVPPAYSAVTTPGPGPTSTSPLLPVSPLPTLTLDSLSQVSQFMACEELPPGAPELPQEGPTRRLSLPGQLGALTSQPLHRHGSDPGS
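U2OS cells transduced with wild-type KCNH2 virus are loaded with FluxOr dye for 45 min, and thallium flux is measured in kinetic reads before and after stimulation buffer. Rate constants are normalized to DMSO controls.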
KCNH2 3.1 inh = qHTS for Inhibitors of KCHN2 3.1: Mutant qHTS; U2OS KCNH2 3.1, thallium flux FluxOr; hits give low values; activity change, % (tested at about 1.8 µM); actives 0.95% (n = 340,000); AID 720553, 2013;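 active means maximum activity change below -70%; inconclusive means maximum activity change from -70% to -50%; inactive means maximum activity change above -50%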;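 further: thallium influx rate constant from kinetic fluorescence after stimulation buffer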
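Steps: virus added to U2OS suspension (4 h, RT, dark); medium with 10% FBS added, cells plated, 37 C overnight; FluxOr/Red40 loading buffer 45 min RT; stimulation buffer, 2 min kinetic read; rate constant normalized.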
MBNL1-CUG inh = qHTS Assay for Inhibitors of MBNL1-poly(CUG) RNA binding; actives 0.036% (n = 280,000); AID 2675, 2010; TR-FRET MBNL1-His/biotin-(CUG)12 binding, 665/545 ratio; Muscleblind-like protein 1 (Homo sapiens), Q9NR56; Potency, µM (titrated, usually from 57.5 µM), most hits filed as inhibitors; active means well fitted inhibition curve with a large enough effect in the signal ratio, with a control signal flat, not every such curve was filed as active; inconclusive means small, poorly fitted or top-dose-only effect, or effect the other way, or a change in a side signal; inactive means no such curve, though single readings can be large or run the other way; the % refers to the signal ratio
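TR-FRET between His-tagged MBNL1 and biotin-(CUG)12 RNA, detected with Tb anti-His antibody (0.055 ng/ul) and streptavidin-XL665 (5 nM), 60 min at room temperature. Compounds titrated 92 nM to 58 uM; 665/545 nm ratio normalized to buffer and complex controls.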
TRPV1 ag = HTS Assay for Compounds that Act as Agonists of the Vanilloid Receptor 1 | Transient receptor potential cation channel subfamily V member 1 (Homo sapiens), Q8NER1 | activation, % at 8.33 µM | AID 540275, 2011 | TRPV1-expressing cells, Fluo-8 calcium influx, agonist mode | actives 0.19% (n = 320,000); in the data active means activation above about 80%; inconclusive means between about 30% and that limit
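TRPV1-expressing cells were cultured overnight at 35.5C and loaded with Fluo-8 calcium dye for 40 to 90 min at room temperature. After a 10 s baseline, compound was added and calcium influx was read kinetically for 3 min (ex 480/em 520 nm).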
TRPV1 PAM = HTS Assay for Compounds that Act as Potentiators of the Vanilloid Receptor 1; Transient receptor potential cation channel subfamily V member 1 (Homo sapiens), Q8NER1; potentiation, % at 8.33 µM; TRPV1-expressing cells, Fluo-8 calcium influx, capsaicin EC20 potentiation; AID 540277, 2011; actives 0.02% (n = 320,000); in the data active means potentiation above about 80%; inconclusive means between about 30% and that limit
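Fluo-8 calcium influx in TRPV1-expressing cells, kinetic read (ex 480/em 520 nm). Compound added and read 3 min for agonist activity, followed by capsaicin at EC20 final and 2 min further read for enhancement.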
Numbers stand for hits; 0 = inactive; ? = inconclusive; - = no result given.

SMILES	KCNH2 WT inh	KCNH2 3.1 inh	MBNL1-CUG inh	TRPV1 ag	TRPV1 PAM
O=[N+]([O-])c1ccc2c(c1)C(O)n1ncnc1S2 (configuration not stated)	0	-83.8	?	0	0
O=C1CSC(c2ccc([N+](=O)[O-])cc2)N1Cc1ccccc1 (configuration not stated)	0	0	?	0	0
Cc1cc(N2CCN(C)CC2)nc2ccc(NC(=O)c3ccc4c(c3)OCO4)cc12	0	0	0	0	0
COc1ccc(NC(=O)CSc2nccn2Cc2ccco2)cc1	0	0	0	0	0
COc1cc2c(cc1OC)C(c1ccc(Cl)cc1)CC(=O)N2 (configuration not stated)	0	0	0	0	?
O=c1c2cccnc2[nH]c(=S)n1CCCN1CCN(c2ccccc2F)CC1	0	0	0	0	0
Cc1ccc(Cn2c(=N)c(C(=O)NCC3CCCO3)cc3c(=O)n4ccccc4nc32)cc1 (configuration not stated)	0	0	?	?	0
COc1ccc(S(=O)(=O)N2CCCC2)cc1C(=O)N1CCCCC1	0	0	0	0	0
COc1cccc(CN(C)C(=O)c2ccccc2Sc2ccccc2C#N)c1	0	-93	0	0	0
Clc1ccc2nnc(Cl)n2n1	-220	-183	?	0	0
O=C(Nc1ccccc1F)C(=Cc1sc(N2CCOCC2)nc1-c1ccccc1)C(=O)Nc1ccccc1F	0	-77	0	0	0
O=C(OCc1cn([C@@H]2C[C@H](c3ccc(Cl)cc3)N(C(=O)C3CCCCC3)C[C@H]2O)nn1)c1ccccc1	0	0	-	-	-
CCCCOc1ccc(C(=O)NCC(=O)NNC(=O)c2ccco2)cc1	0	0	-	-	-
COc1ccccc1/C=C/C(=O)Nc1cccnc1Cl	0	0	0	?	0
COc1ccc(/C=C2\SC(=O)N=C2N)cc1	-214	0	-	0	0
COc1ccc(CN2CCN(Cc3cccn3-c3ncccn3)CC2CCO)c(C)c1C (configuration not stated)	0	-74	0	0	0
Cn1c(N2CCCC2)nc2c1c(=O)n(Cc1ccc(Cl)cc1)c(=O)n2C	0	0	0	?	0
Cc1nc(N2CCN(c3ccccn3)CC2)c2c(C)c(C(=O)Nc3ccc(F)cc3Cl)sc2n1	0	-88	0	0	0
Cc1ccc(S(=O)(=O)N[C@@H](Cc2ccccc2)C(=O)CCl)cc1	0	0	0	0	0
COc1ccccc1NC(=O)Cc1cccs1	0	0	0	0	0
CCn1cc(S(=O)(=O)CC(=O)Nc2ccc3c(c2)OCO3)c2ccccc21	0	0	0	0	0
Cc1ccc(C)c(N2CCN(C(=S)Nc3ccc4nc(N5CCOCC5)cc(C)c4c3)CC2)c1	-77	-85	0	0	0
O=C(CCCN1CCN(c2ccccc2)CC1)c1ccc(F)cc1	0	0	-	-	-
O=S(=O)(c1ccc(F)cc1)N1CCN(CC(O)COCc2cccs2)CC1 (configuration not stated)	0	-78.0	0	0	0
CSC(=NC#N)N1CCN(c2ccc([N+](=O)[O-])cc2)CC1	0	-78.5	?	0	0
SMILES	KCNH2 WT inh	KCNH2 3.1 inh	MBNL1-CUG inh	TRPV1 ag	TRPV1 PAM
O=S(=O)(Nc1ncn[nH]1)c1ccc(Cl)cc1	0	-85.0	0	0	0
CCOP(=O)(OCC)C(Nc1ccccc1)c1ccco1 (configuration not stated)	0	-118.1	0	0	0
O=[N+]([O-])c1ccc(OCCN2CCNCC2)cc1	0	-74	?	0	0
Cc1ccc(C(=O)N[C@H](C(=O)Nc2cccc(S(=O)(=O)N3CCOCC3)c2)C(C)C)cc1	0	0	-	-	-
O=[N+]([O-])c1cccnc1Oc1ccc(C2SCCS2)cc1	-153	0	-	-	-
CC(Sc1ncnc2ccccc12)C(=O)Nc1ccc2c(c1)OCO2 (configuration not stated)	0	0	0	0	0
CC(C)(C)C(=O)CSc1ncnc2c1cnn2Cc1ccccc1	0	0	0	90	0
